Laboratory results from PubChem BioAssay AID2023 (NMMLSC, 2009).
Among all 320,000 compounds or so, about 1,100 (0.34%) were called active.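 How the source made its calls: active means GFP response vs DMSO above a set limit, about the screen mean plus 3 SD (cut at about 150% in these data); inconclusive means under 70 cell events counted for the yeast strain; inactive means the rest.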 This excerpt belongs to a sample that is enriched for actives.

Assay: TOR pathway LAP4-GFP level changes – S. cerevisiae, multiplex flow cytometry, MLPCN library, primary screen (AID 2023)
Details: 3 h, at 10 µM, hits give high values, median GFP as percent of DMSO wells

GFP response vs DMSO, inactive:
COc1cc(C)c(C(C)C)cc1S(=O)(=O)n1ccnc1 89.6%
COC(=O)c1ccc(/C=C2/C(=O)Oc3ccccc32)cc1 93.2%
Cc1cc(O)c(Sc2ccccc2)c(=O)o1 109%
CC(C)c1nc(SCC(=O)Nc2cccc(C(=O)O)c2)c2c3c(sc2n1)CCCC3 99.7%
CC[C@@H](C)[C@@H]1CN([C@@H](C)CN2CCC[C@H]2CN2C(N)=NC[C@H]2C(C)C)C(=N)N1CCc1ccc(Cl)c(Cl)c1 102%
O=C(C1CCCO1)N1CCN(C(=S)Nc2cccc(Cl)c2)CC1 (centres undefined) 95.7%
CN(CCO)Cc1csc2ccc(Br)cc12 106%
CCCCNc1c(-c2ccc(OC)c(Sc3ccc(OC)cc3)c2)nc2ccc(Cl)cn12 141%
Cc1cc(Oc2ccc(Cl)cc2)nc(SCC(=O)c2ccccc2)n1 103%
COc1ccc(N2CCN(S(=O)(=O)c3cc(Br)cnc3N)CC2)cc1 100%
COC(=O)c1cc(S(=O)(=O)NC2CCN(Cc3ccccc3)CC2)cn1C 95.7%
O=C(O)CCn1c(Cc2ccccc2)nc2ccccc21 88.9%
COc1ccc([C@H]2CC(=O)C=C(/C=C/c3ccccc3)C2)cc1 115%
O=S(=O)(c1ccc2ccccc2c1)N1CCN(S(=O)(=O)N2CCOCC2)CC1 87%
O=[N+]([O-])c1ccc(F)cc1Oc1nc(-c2cccnc2)nc2ccccc12 100%
Cc1cccnc1NC(=O)c1cccc(S(=O)(=O)N2CCN(c3ccc(F)cc3)CC2)c1 87.3%
O=c1[nH]c(CN2CCOCC2)nc2cc(Cl)ccc12 92.7%
COc1ccc(NC(=O)C2C3C=CC(C3)C2C(=O)NCc2ccccn2)c(OC)c1 (centres undefined) 92.5%
N/C(=N\OC(=O)CCC1CCCCC1)c1ccccn1 92.5%
Nc1cc(N)nc(SCc2cccc(F)c2)n1 97.2%
CC(C)Oc1ccc(CCC(=O)NNC(=S)NCc2ccccc2)cc1 103%
Cc1c(O)c(C)c2c(c1O)C(=O)C[C@@H](c1ccccc1)O2 99.7%
COc1ccccc1C(=O)Nc1ccc(OCc2nnc3c4ccccc4c(C)nn23)cc1 102%
CCOc1ccc(C(c2c(C)[nH][nH]c2=O)c2c(C)[nH][nH]c2=O)cc1OCC 128%
CCOC(=O)N1CCN(S(=O)(=O)c2ccc(Br)cc2)CC1 108%
O=C(CN1C(=O)NC2(CCCC2)C1=O)NCC1CCCO1 (centres undefined) 104%
CC(=O)Nc1ccc(NC(=O)COC(=O)C2CCC(C(C)(C)C)CC2)cc1 (centres undefined) 107%
Cc1cc(N)n2nc(-c3ccc(C(C)(C)C)cc3)cc2n1 77.9%
CN(C)CCc1c[nH]c2ccc(Cn3cncn3)cc12 119%
Cc1ccc2cccc(S(=O)(=O)N3CCN(c4ccccc4F)CC3)c2n1 110%
N#C/C(=C\N1CCOCC1)S(=O)(=O)c1ccc(Cl)cc1 113%
C[C@H]1CC[C@]2(O[C@@H](CCO)C[C@@H](O)[C@@H]2O)O1 105%
Cc1onc(-c2c(F)cccc2Cl)c1C(=O)OCC(=O)N1C(C)CCCC1C (centres undefined) 107%
O=C(Nc1cc(-c2ccccc2)nn1-c1ccccc1F)c1ccc([N+](=O)[O-])cc1 134%
CC1=NNC(=O)C1Cc1c(Cl)cccc1Cl (centres undefined) 98.6%
O=c1[nH]c(CSc2ccccc2)nc2c1oc1ccccc12 107%
CCOC(=O)c1cc2cc3ccccc3cc2oc1=O 88.3%
Cc1onc(NC(=O)c2ccc([N+](=O)[O-])o2)c1Br 116%
CCOc1ccc(S(=O)(=O)Nc2ccc(OC)nc2)cc1 98.1%
C[C@@H](CN1CCC[C@H]1CN1C(N)=NC[C@@H]1Cc1ccccc1)N1C[C@@H](Cc2ccccc2)N(CCCC2CCCC2)C1=N 96.6%
CCCc1[nH]nc2c1C(c1ccc(OC(=O)c3ccco3)cc1)C(C#N)=C(N)O2 (centres undefined) 93.3%
Cc1cccc(NC(=O)CSc2nnc(CCNC(=O)OC(C)(C)C)o2)c1C 95.1%
NS(=O)(=O)c1ccc(CCNC(=O)CCCn2c(SCC(=O)N3CCCC3)nc3ccsc3c2=O)cc1 101%
Cc1cccc([C@@H]2[C@@H]3C(=O)N(Cc4ccccc4)C(=O)[C@@H]3[C@]3(C)C(=O)N(c4ccc(Br)cc4)C(=O)N23)c1 98.8%
CCCCN1C(=O)c2ccc(C(=O)Nc3ccc(S(=O)(=O)N(C)C)cc3)cc2C1=O 93.7%
CC(C)Oc1ccc(S(=O)(=O)N2CCOCC2)cc1NC(=O)C1CSC2(C)CCC(=O)N12 (centres undefined) 106%
Cc1ccnc(NC(=O)CCNS(=O)(=O)c2ccc(C)c(C)c2)c1 81.8%
O=Cc1c(NCCCN2CCCC2=O)c2ccccc2[nH]c1=O 100%
Cc1cccc(C)c1NC(=O)C(c1ccccc1)N1CC(=O)Nc2ccccc21 (centres undefined) 90.5%

GFP response vs DMSO, active:
O=C(NNC(=S)NC(=O)c1cn(-c2ccccc2)nc1-c1ccccc1)c1ccncc1 159%
CCc1noc(C)c1C(=O)Nc1nc2ccc(OC)cc2s1 152%
Cn1ncc(N2CCN(S(=O)(=O)c3ccc(Br)cc3)CC2)c(Cl)c1=O 170%
CC1=C/C(=N\OS(=O)(=O)c2ccccc2)C=CC1=O 257%
CN(c1ccccc1)c1ccc(/C=c2\s/c(=C(/C#N)C(=O)C(C)(C)C)n(Cc3ccco3)c2=O)cc1 377%
O=C(c1ccc(Cl)c([N+](=O)[O-])c1)N1CCN(c2ccccc2)CC1 165%
CCCc1ccc(OCC(=O)NNC(=S)NC(=O)c2ccco2)cc1 182%
CCN(CC)c1ccc2cc(C(=O)O)c(=O)oc2c1 157%
Cc1cccc(Nc2nc3c(S(=O)(=O)c4ccccc4)nnn3c3ccccc23)c1C 783% [may fluoresce green]
Cc1cc(C)nc(S/C=C/C(=O)c2ccccc2)n1 239%
